Some test systems named below: SK-MEL-2 melanoma; EKVX NSCLC; SN12C renal; UO-31 renal; TK-10 renal; ACHN renal; CAKI-1 renal; A498 renal; CCRF-CEM leukemia; MOLT-4 leukemia.
Test in all cases: NCI-60 one-dose screen, 48 h (100 = growth as untreated, 0 = no growth, -100 = all killed)
Common to all, as to conditions: 10 µM

About 83,000 compounds went through this panel and 20% of them were active in at least one assay; those are over-represented in the sample as a whole.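 96-well plates, one dose, 48 hours. Percent growth reported; active if below 10.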 Unmarked numbers belong to inactive results. Calls of active or inactive are those of the source.

For `COc1ccc2c(c1)C(=O)/C(=C/c1cccc(OCC(=O)c3ccc([N+](=O)[O-])cc3)c1)CO2`, the growth is -47.3% (active) in the assay on SK-MEL-2 melanoma; 75.6% in the assay with EKVX NSCLC; 65.6% in the assay with SN12C renal; -68% (active) with UO-31 renal; 3.16% (active) in the assay on TK-10 renal; 51.8% with ACHN renal. Moreover, the growth with CAKI-1 renal is 16.3%; in the assay on A498 renal, 79.5%; in the assay on CCRF-CEM leukemia, -11.8% (active); in the assay on MOLT-4 leukemia, -38% (active).
Consider `COc1cc(/C=C2\CCCC3=C2N=C2SC(C)=CN2C3c2cc(OC)c(OC)c(OC)c2)cc(OC)c1OC` (stereo not given), for which the growth is -19.6% (active) in the assay on SK-MEL-2 melanoma; 19.6% with EKVX NSCLC; -23.6% (active) in the assay with SN12C renal; -37.2% (active) in the assay on UO-31 renal; 2.25% (active) in the assay with TK-10 renal; -78.6% (active) with ACHN renal. The growth in the assay with CAKI-1 renal is 11.1%; in the assay with A498 renal, -30.9% (active); in the assay with CCRF-CEM leukemia it was 1.41% (active); in the assay with MOLT-4 leukemia, 1.02% (active).
In the case of `CCCC1(CN2c3ccccc3Sc3ccc(Cl)cc32)CCN(CC)C1` (stereo not given), the growth with SK-MEL-2 melanoma was -3.45% (active); in the assay with EKVX NSCLC it was -12.8% (active); in the assay with SN12C renal, 23.1%; with UO-31 renal it was -1.01% (active); with TK-10 renal, -56.6% (active); in the assay on ACHN renal, 0.109% (active). The growth with CAKI-1 renal was -14.2% (active); in the assay on A498 renal, 8.05% (active); in the assay with CCRF-CEM leukemia it was -11.2% (active); in the assay with MOLT-4 leukemia it was -27.9% (active).
With `Cc1ccc(-n2nnnc2N)c(C)c1`, the growth in the assay with SK-MEL-2 melanoma is 114%; in the assay on EKVX NSCLC, 98.5%; in the assay on SN12C renal, 113%; in the assay on UO-31 renal it was 94.6%; in the assay on TK-10 renal, 136%; with ACHN renal, 102%. In addition, the growth in the assay on CAKI-1 renal was 94.5%; with A498 renal it was 80%; in the assay on CCRF-CEM leukemia, 112%; in the assay on MOLT-4 leukemia, 109%.
On to `CCOC(=O)C1=CSC2=NC3=C(CCC/C3=C\c3ccc(Cl)cc3)C(c3ccc(Cl)cc3)N12` (stereo not given), for which the growth is 106% in the assay on SK-MEL-2 melanoma; 91.6% with EKVX NSCLC; 95% in the assay on SN12C renal; 95.2% in the assay on UO-31 renal; 119% with TK-10 renal; 107% in the assay on ACHN renal. For the same molecule, the growth with CAKI-1 renal is 103%; in the assay with A498 renal, 78.1%; in the assay with CCRF-CEM leukemia, 87.8%; in the assay on MOLT-4 leukemia, 82.2%.
For the molecule `COc1ccc(/C(C#N)=C/c2ccccc2OC)cc1`, the growth was 15.9% with SK-MEL-2 melanoma; 64.6% with EKVX NSCLC; 47.3% with SN12C renal; 52.2% in the assay on UO-31 renal; 53% with TK-10 renal; 44.1% in the assay with ACHN renal. Also, the growth in the assay with CAKI-1 renal was 39%; with A498 renal it was 25.6%; in the assay with CCRF-CEM leukemia, 16.2%; with MOLT-4 leukemia, 21.3%.
For the molecule `Nc1c(Br)cc(Br)c2c1[nH]c(=O)c1ccccc12`, the growth with SK-MEL-2 melanoma is 98.6%; with EKVX NSCLC, 57%; with SN12C renal, 80.1%; in the assay on UO-31 renal it was 27.8%; in the assay with TK-10 renal, 31.5%; in the assay with ACHN renal it was 10.9%. The growth is 68.6% in the assay on CAKI-1 renal, 53.8% in the assay with A498 renal, 93.2% in the assay with CCRF-CEM leukemia and 80.8% in the assay on MOLT-4 leukemia.
Turning to `CC(=O)OC1C=CC(OC(C)=O)O1` (stereo not given), the growth in the assay on SK-MEL-2 melanoma is 88.9%; with EKVX NSCLC, 99.3%; in the assay on SN12C renal, 89.8%; with UO-31 renal, 59.4%; in the assay with TK-10 renal, 102%; in the assay with ACHN renal it was 97.9%. Moreover, the growth in the assay with CAKI-1 renal is 89%; with A498 renal, 81.3%; with CCRF-CEM leukemia, 76.6%; in the assay with MOLT-4 leukemia it was 90%.
For `COc1ccc(C(=O)COc2cccc(/C=C3\Cc4ccccc4C3=O)c2)cc1`, the growth is 51.8% in the assay on SK-MEL-2 melanoma; 87.8% in the assay with EKVX NSCLC; 92.7% in the assay with SN12C renal; 12.1% in the assay with UO-31 renal; 111% in the assay with TK-10 renal; 95.8% in the assay with ACHN renal. In addition, the growth with CAKI-1 renal is 76.4%; with A498 renal, 94.7%; with CCRF-CEM leukemia it was 80.8%; in the assay on MOLT-4 leukemia, 85.8%.
Regarding `COC(=O)C1OC1c1cc([N+](=O)[O-])ccc1OC` (stereo not given), the growth was 111% in the assay on SK-MEL-2 melanoma; 102% with EKVX NSCLC; 107% in the assay on SN12C renal; 74.4% in the assay with UO-31 renal; 107% with TK-10 renal; 108% in the assay on ACHN renal. In addition, the growth with CAKI-1 renal was 83.2%; in the assay with A498 renal it was 127%; in the assay with CCRF-CEM leukemia, 96%; with MOLT-4 leukemia, 83.6%.
Consider `Cc1ccc(C(=O)/C=C/c2ccccc2)s1`, for which the growth in the assay with SK-MEL-2 melanoma is 102%; in the assay with EKVX NSCLC it was 82.3%; with SN12C renal it was 103%; in the assay on UO-31 renal, 77.7%; in the assay with TK-10 renal, 108%; in the assay on ACHN renal, 121%. In addition, the growth in the assay on CAKI-1 renal was 92.4%; with A498 renal it was 90.5%; with CCRF-CEM leukemia it was 99.8%; in the assay on MOLT-4 leukemia it was 100%.
For the molecule `COc1ccc(C(=O)N2C=Cc3ccccc3C2C#N)cc1` (stereo not given), the growth in the assay on SK-MEL-2 melanoma was 101%; with EKVX NSCLC, 99.4%; in the assay with SN12C renal it was 89.3%; with UO-31 renal, 73.9%; with TK-10 renal it was 100%; in the assay on ACHN renal, 96.4%. Besides, the growth with CAKI-1 renal was 87.3%; in the assay with A498 renal, 91.1%; in the assay with CCRF-CEM leukemia, 92.7%; with MOLT-4 leukemia, 83.4%.
On to `O=C1c2ccccc2C(=O)N1CCCCNc1ccccc1`, for which the growth was 121% in the assay on SK-MEL-2 melanoma; 127% in the assay on EKVX NSCLC; 50.4% in the assay with SN12C renal; 61.7% in the assay with UO-31 renal; 117% in the assay with TK-10 renal; 104% in the assay with ACHN renal. For the same molecule, the growth with CAKI-1 renal is 101%; in the assay with A498 renal it was 70.2%; with CCRF-CEM leukemia it was 21.3%; in the assay on MOLT-4 leukemia, 49.7%.
As to `c1ccc(CCCCc2ccc3ccccc3n2)cc1`, the growth with SK-MEL-2 melanoma is 94.3%; in the assay on EKVX NSCLC it was 98.1%; in the assay with SN12C renal, 105%; with UO-31 renal, 91.4%; in the assay with TK-10 renal it was 90.2%; in the assay with ACHN renal it was 103%. In addition, the growth is 99.4% in the assay with CAKI-1 renal, 94.5% in the assay on A498 renal, 99.8% in the assay with CCRF-CEM leukemia and 97.3% in the assay with MOLT-4 leukemia.
